The values below come from PubChem BioAssay (NCATS).

Test [1] addresses Glutathione peroxidase 1 (Homo sapiens) (UniProt P07203). The experiment in a line: Primary qHTS Assay for Inhibitors of Recombinant Selenoprotein Glutathione Peroxidase 1 (GPX1) (AID 1845191). Also: nearly all actives have a fitted effect of over 65% in size. As to activity, negative = inhibition: % is scaled to controls: 0 for no effect and ±100 for the full control effect. In a few lines:
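GR-coupled assay: compounds preincubated 30 min at room temperature with GPX1, then reaction started with CHP; final 10 nM GPX1, 1 mM GSH, 0.5 mM CHP, 0.5 mM NADPH, 100 nM GR, 0.01% BSA, pH 7.5 Tris buffer. NADPH fluorescence (340/450 nm) read at 0 and 15 min.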
(Quantitative high-throughput screening tests each substance at several concentrations.)

In test [2] the target is Phospholipid hydroperoxide glutathione peroxidase GPX4 (Homo sapiens) (UniProt P36969). The experiment in a line: Primary qHTS Assay for Inhibitors of Recombinant Selenoprotein Glutathione Peroxidase 4 (GPX4) (AID 1845192). Also: nearly all actives have a fitted effect of over 65% in size. As to activity change, negative = inhibition: series mostly up to about 50 µM; % is scaled to controls: 0 for no effect and ±100 for the full control effect. A digest of the protocol:
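GR-coupled assay: recombinant GPX4 preincubated 30 min with compound at room temperature; final 200 nM GPX4, 1 mM GSH, 0.5 mM cumene hydroperoxide, 0.5 mM NADPH, 100 nM GR, 0.01% BSA, pH 7.5 Tris. NADPH fluorescence (340/450 nm) read at 0 and 15 min.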

Test [3] addresses Luciferin 4-monooxygenase (Photinus pyralis) (UniProt P08659). The experiment in a line: Primary firefly luciferase (FLuc) qHTS assay for identification of artifact compounds. (AID 1845220). Also: nearly all actives have a fitted effect of over 60% in size.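 As to activity change, negative = inhibition: series mostly up to about 54 µM; plate controls were DMSO vehicle for no effect and no enzyme for full effect.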 A digest of the protocol: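 Enzymatic FLuc inhibition assay: compounds pre-exposed to luciferin/ATP (10 uM each) for 15 min, then purified P. pyralis enzyme at 10 nM added. Read-out: luminescence at 5 min.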

Test [4] can be described thus: Primary fluorescence-based thiol-reactive (MSTI) qHTS assay for identification of artifact compounds. (AID 1845221). Also: nearly all actives have a fitted effect of over 65% in size. Also: potency is read from the fitted curve at half-maximal effect.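 As to activity change, negative = thiol reactive: series mostly up to about 54 µM; thiol-reactive compounds lower the probe fluorescence signal.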 A digest of the protocol:
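Thiol-reactive compounds detected by quenching of 4 uM MSTI fluorescence (525/598 nm) after 1 h room-temperature dark incubation in PBS pH 7.4, 2% DMSO. qHTS titration; percent inhibition Hill-fitted against Acetyl-MSTI/MSTI controls.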

In test [5] the test system is Nanoluciferase (engineered Oplophorus gracilirostris luciferase). The experiment in a line: Primary Nanoluciferase (NLuc) qHTS assay for identification of artifact compounds. (AID 1845222). Also: potency is read from the fitted curve at half-maximal effect.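 As to activity, negative = inhibition: NLuc secreted into diluted conditioned medium of S16 cells; series mostly up to about 54 µM; 0% = DMSO and -100% = no enzyme.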 A digest of the protocol: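 S16 cell supernatant NLuc, 1:55; cpds qHTS; 15 min RT dark; Nano-Glo substrate 1:100, 5 min; luminescence; Hill fit of % inhibition.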
A short description of test [6]: Primary redox qHTS assay for identification of artifact compounds. (AID 1845223).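 Also: 0% = DMSO and 100% = reference compound.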 A digest of the protocol:
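Amplex Red (25 uM) and HRP (250 mU/mL) in HBSS, with compounds for 15 min, then 250 uM DTT for 30 min, room temperature, dark. Fluorescence 525/598 nm read; normalized to DMSO and 10 uM DA3003; Hill fit.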

Unmarked numbers belong to inactive results. Records with an inconclusive call do not appear. Activity calls are given as the source filed them. Calls follow the shape of the dose curve; as a rule, active = well fitted curve in the direction sought with a large enough effect; inconclusive = small, poorly fitted or top-dose-only effect, or another doubt; inactive = no such curve, though single readings can be large; an effect the other way counts as inactive or inconclusive.

Phospholipid hydroperoxide glutathione peroxidase GPX4 (Homo sapiens), sequence (P36969 whole entry, looked up): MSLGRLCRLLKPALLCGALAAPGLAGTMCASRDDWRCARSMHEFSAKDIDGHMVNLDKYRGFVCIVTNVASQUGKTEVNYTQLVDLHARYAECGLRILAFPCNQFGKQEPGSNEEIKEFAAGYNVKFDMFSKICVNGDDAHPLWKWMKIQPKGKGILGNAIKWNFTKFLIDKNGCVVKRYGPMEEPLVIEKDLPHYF
Glutathione peroxidase 1 (Homo sapiens), sequence (P07203 whole entry, looked up): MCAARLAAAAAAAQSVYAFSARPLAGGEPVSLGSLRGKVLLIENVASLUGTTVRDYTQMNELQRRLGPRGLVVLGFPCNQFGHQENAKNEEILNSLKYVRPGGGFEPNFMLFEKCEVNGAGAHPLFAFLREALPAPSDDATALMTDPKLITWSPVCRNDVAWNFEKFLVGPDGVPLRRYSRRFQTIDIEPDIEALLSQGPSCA

Consider `CC(C)(C)NS(=O)(=O)c1cncc(-c2cc(F)c3nc(N)nn3c2)c1`, for which the Potency result in test [1], in test [2], in test [3], in test [4], in test [5] and in test [6] was “inactive” throughout.
For `CC1CCC2(OC1)OC1CC3C4CC=C5CC(O)CC(O[C@@H]6OC[C@@H](O)[C@H](O)[C@H]6O)C5(C)C4CCC3(C)C1(O)C2C` (stereo partly specified), the Potency entry in test [1], in test [2], in test [3], in test [4], in test [5] and in test [6] was “inactive” in each case.
Take `COCC1OC(OC(C)(C)C2CCC3(C)C=C(C4CCC5C4(C)CC(O)C4OC(C(C)(C)OC6OC(CO)C(O)C(O)C6NC(C)=O)CCC45C)CCC3O2)C(NC(C)=O)C(O)C1O` (stereo unspecified): the Potency result in test [1] and in test [2] was “inactive” each time. Besides, the activity change, negative = inhibition in test [3] was 0.545% [at 11.6 µM]. Also, the activity change, negative = thiol reactive in test [4] was 5.19% [at 11.5 µM]. Also, the activity, negative = inhibition in test [5] is -0.592% [at 11.6 µM]. In addition, in test [6], the redox activity (% of DA3003) is 3.42% [at 11.5 µM].
On to `C/C=C1\[C@H](O[C@@H]2O[C@H](CO)[C@@H](O)[C@H](O)[C@H]2O)OC=C(C(=O)OC)[C@H]1CC(=O)OC[C@H]1O[C@@H](OCCc2ccc(O)cc2)[C@H](O)[C@@H](O)[C@@H]1O`, for which the Potency entry in test [1], in test [2], in test [3], in test [5] and in test [6] was “inactive” in each case. Also, in test [4], the Potency is 2.24 µM (active).
For `O=C(CCCCN1CCOCC1)Nc1ccc(-c2cccnc2)cc1`, the Potency result in test [1], in test [2], in test [3], in test [4], in test [5] and in test [6] was “inactive” each time.
On to `CC(C)(C)OC(=O)N1CCC(OCc2nc(-c3ccncc3)no2)CC1`, for which the Potency result in test [1], in test [2], in test [3], in test [4], in test [5] and in test [6] was “inactive” in each case.
Regarding `COc1cc(C(=O)OC[C@@]2(O)CO[C@@H](O[C@H]3[C@H](Oc4ccc(C(=O)O)cc4OC)O[C@H](CO)[C@@H](O)[C@@H]3O)[C@@H]2O)ccc1O`, the Potency entry in test [1], in test [2], in test [3], in test [4], in test [5] and in test [6] was “inactive” throughout.
For `C[C@@H]1C(=O)O[C@H]2[C@H](O)C34[C@H]5C[C@@H](C(C)(C)C)C36[C@@H](OC(=O)[C@@H]6O)O[C@@]4(C(=O)O5)[C@@]12O` (stereo partly specified), the Potency result in test [1], in test [2], in test [3], in test [4], in test [5] and in test [6] was “inactive” in each case.
With `Cc1noc(-c2ccc(-c3ccc(CC(=O)O)cc3)cc2)c1NC(=O)O[C@H](C)c1ccccc1`, the Potency result in test [1], in test [2], in test [3], in test [4] and in test [6] was “inactive” in each case. In addition, the Potency in test [5] is 10.7 µM (active).
Turning to `C=C1CCCC2(C)CC3(OC)OC(=O)C(C)=C3CC12` (stereo unspecified), the Potency entry in test [1], in test [2], in test [3], in test [4], in test [5] and in test [6] was “inactive” throughout.
On to `NC1CCC(Nc2cc(-c3cccc(NCc4cccc(F)c4)n3)c(Cl)cn2)CC1` (stereo unspecified), for which the Potency entry in test [1], in test [2], in test [3], in test [4], in test [5] and in test [6] was “inactive” in each case.
`O=C(O)CC(=O)OC[C@H]1O[C@@H](Oc2ccc3c(c2)OC[C@H]2c4cc5c(cc4O[C@@H]32)OCO5)[C@H](O)[C@@H](O)[C@@H]1O`: the Potency entry in test [1], in test [2], in test [3], in test [4], in test [5] and in test [6] was “inactive” throughout.
Take `CC1(C)CC[C@]2(C(=O)O[C@@H]3O[C@H](CO)[C@@H](O)[C@H](O)[C@H]3O)CC[C@]3(C)C(=CCC4[C@@]5(C)CC[C@H](O[C@@H]6O[C@H](C(=O)O)[C@@H](O)[C@H](O[C@@H]7O[C@H](CO)[C@H](O)[C@H](O)[C@H]7O)[C@H]6O)C(C)(C)C5CC[C@]43C)C2C1` (stereo partly specified): the Potency entry in test [1] and in test [2] was “inactive” each time. Moreover, the activity change, negative = inhibition in test [3] is -3.44% [at 11.6 µM]. Also, the activity change, negative = thiol reactive in test [4] is 172% [at 11.5 µM]. In addition, in test [5], the activity, negative = inhibition is 3.94% [at 11.6 µM]. In addition, in test [6], the redox activity (% of DA3003) is 0.97% [at 11.5 µM].
For the compound `C[C@@H]1O[C@@H](O[C@@H]2[C@@H](O)[C@H](O[C@H]3[C@H](O[C@H]4CC[C@@]5(C)C(CC[C@]6(C)C5CC=C5[C@@H]7CC(C)(C)CC[C@]7(C(=O)O[C@@H]7O[C@H](CO)[C@@H](O)[C@H](O)[C@H]7O[C@@H]7O[C@@H](C)[C@H](O[C@@H]8O[C@@H](C)[C@H](O)[C@@H](O)[C@H]8O)[C@@H](O)[C@H]7O)CC[C@]56C)[C@@]4(C)CO)O[C@H](C(=O)O)[C@@H](O)[C@@H]3O)O[C@H](CO)[C@H]2O)[C@H](O)[C@H](O)[C@H]1O` (stereo partly specified), the activity, negative = inhibition in test [1] is -4.58% [at 9.52 µM]; in test [5] it was 0% [at 11.6 µM]. Moreover, the values for the activity change, negative = inhibition in test [2] and in test [3] were 1.11% [at 9.73 µM] and -1.57% [at 11.6 µM], respectively. Further, the activity change, negative = thiol reactive in test [4] is 155% [at 11.5 µM]. The redox activity (% of DA3003) in test [6] was 1.07% [at 11.5 µM].
For `CC(C)C(=O)OC[C@H]1O[C@H](O[C@H]2O[C@H](CO)[C@@H](O)[C@H](O)[C@H]2O)[C@H](O)[C@@H](O)[C@@H]1O`, the Potency entry in test [1], in test [2], in test [3], in test [4], in test [5] and in test [6] was “inactive” in each case.
On to `O=C(O)c1cccc(S(=O)(=O)N2CCc3ccccc3C2)c1`, for which the Potency entry in test [1], in test [2], in test [3], in test [4], in test [5] and in test [6] was “inactive” in each case.
For `CC(O)CO[C@@H]1O[C@H](CO)[C@@H](O)[C@H](O)[C@H]1O` (stereo partly specified), the Potency result in test [1], in test [2], in test [3], in test [4], in test [5] and in test [6] was “inactive” each time.
As for `CC(=O)NC[C@H]1CN(c2ccc(N3CCN(C(=O)CO)CC3)c(F)c2)C(=O)O1`, the Potency result in test [1], in test [2], in test [3], in test [4], in test [5] and in test [6] was “inactive” throughout.
Take `CC1=C(C(=O)O)/C(=C\CO[C@@H]2O[C@H](CO)[C@@H](O)[C@H](O)[C@H]2O)C(OC(=O)/C=C\c2ccc(O)cc2)C1` (stereo partly specified): the Potency entry in test [1], in test [2], in test [3], in test [5] and in test [6] was “inactive” each time. Further, the Potency in test [4] was 4.62 µM (active).
On to `O=C(O)c1ccccc1NC(=O)N1CCC(c2ccccc2C(F)(F)F)CC1`, for which the Potency entry in test [1], in test [2], in test [3], in test [4], in test [5] and in test [6] was “inactive” in each case.
`CC1(O)CCCC2(C)C1CCC13CC(CO)C(CCC12)C3` (stereo unspecified): the Potency result in test [1], in test [2], in test [3], in test [4], in test [5] and in test [6] was “inactive” in each case.
